Data reported in PubChem BioAssay (EPA / NIEHS).
Inconclusive results are not listed. Active and inactive are the calls of the source. Rule for the calls: active = hit-call score of the fitted dose curve at least 0.9, where 1 is the maximum; inconclusive = response in the unintended direction; inactive = score below 0.9.

Molecular target: Androgen receptor (Homo sapiens) (UniProt P10275)
Assay: ATG_AR_TRANS: Attagene TRANS-FACTORIAL HepG2 Assay for human Androgen Receptor (AR) (AID 2282973)
Settings: HepG2 Attagene TRANS-FACTORIAL AR reporter transcription
Experimental: ATG_TRANS is a cell-based, multiplexed-readout assay that uses HepG2, a human liver cell line, with measurements taken at 24 hours after chemical dosing in a 24-well plate.ATG_AR_TRANS is one of 30 assay component(s) measured or calculated from the ATG_TRANS assay. It is designed to make measurements of mRNA induction, a form of inducible reporter, as detected with fluorescence intensity signals by Reverse transcription polymerase chain reaction (RT-PCR) and Capillary electrophoresis technology.Data from the assay component ATG_AR_TRANS was analyzed into 1 assay endpoint. This assay endpoint, ATG_AR_TRANS, was analyzed in the positive analysis fitting direction relative to DMSO as the negative control and baseline of activity. Using a type of inducible reporter, measures of mRNA for gain-of-signal activity can be used to understand the reporter gene at the transcription factor-level as they relate to the gene AR. Furthermore, this assay endpoint can be referred to as a primary readout, because this assay has produced multiple assay endpoints where this one serves a reporter gene function. To generalize the intended target to other relatable targets, this assay endpoint is annotated to the nuclear receptor intended target family, where the subfamily is steroidal.
Human liver HepG2 cells are transiently transfected with multiple reporter transcription units (MRTUs) in 6-well plates using FuGene 6 reagent (Roche; 3 ml FuGene/1 mg DNA). The MRTU constructs are regulated by a cis-regulating element (promoter). […] A major difference between the CIS and TRANS system is that in CIS activities of endogenous TFs are measured, whereas the TRANS assay evaluates changes in activities of exogenous, chimeric NR-Gal4 proteins. […] At the end of 24 hour incubation, total RNA was isolated using TriZol reagent (Invitrogen). The isolated RNA is then reverse-transcribed using oligo(dT) primer and Mo-MLV reverse transcriptase (Invitrogen) with DNAse I (Ambion) treatment for 30 min. The one-tenth of the produced cDNA was amplified by PCR using Taq DNA polymerase (Invitrogen) and two reporter sequence-specific primers. The PCR products were fluorescently labeled by primer extension with 6-arboxyfluorescein (6-FAM) 5'-labeled reporter sequence-specific primer (2 min at 95 C, 20 s at 68 C and 10 min at 72 C) and these products were digested with 5U of HpaI (New England Biolabs) for 2h at 37 C. The fragments were purified using Qiaquick PCR columns (Qiagen), analyzed on an ABI 3130xL genetic analyzer (Applied Biosystems) with peak positions identified by using a set of X-rhodamine (ROX)-labeled MapMarker1000 molecular weight standards (BioVentures). The raw capillary electrophoresis data was processed using Attagraph software (Attagene).

Chain of Androgen receptor (Homo sapiens) (P10275 whole entry, looked up): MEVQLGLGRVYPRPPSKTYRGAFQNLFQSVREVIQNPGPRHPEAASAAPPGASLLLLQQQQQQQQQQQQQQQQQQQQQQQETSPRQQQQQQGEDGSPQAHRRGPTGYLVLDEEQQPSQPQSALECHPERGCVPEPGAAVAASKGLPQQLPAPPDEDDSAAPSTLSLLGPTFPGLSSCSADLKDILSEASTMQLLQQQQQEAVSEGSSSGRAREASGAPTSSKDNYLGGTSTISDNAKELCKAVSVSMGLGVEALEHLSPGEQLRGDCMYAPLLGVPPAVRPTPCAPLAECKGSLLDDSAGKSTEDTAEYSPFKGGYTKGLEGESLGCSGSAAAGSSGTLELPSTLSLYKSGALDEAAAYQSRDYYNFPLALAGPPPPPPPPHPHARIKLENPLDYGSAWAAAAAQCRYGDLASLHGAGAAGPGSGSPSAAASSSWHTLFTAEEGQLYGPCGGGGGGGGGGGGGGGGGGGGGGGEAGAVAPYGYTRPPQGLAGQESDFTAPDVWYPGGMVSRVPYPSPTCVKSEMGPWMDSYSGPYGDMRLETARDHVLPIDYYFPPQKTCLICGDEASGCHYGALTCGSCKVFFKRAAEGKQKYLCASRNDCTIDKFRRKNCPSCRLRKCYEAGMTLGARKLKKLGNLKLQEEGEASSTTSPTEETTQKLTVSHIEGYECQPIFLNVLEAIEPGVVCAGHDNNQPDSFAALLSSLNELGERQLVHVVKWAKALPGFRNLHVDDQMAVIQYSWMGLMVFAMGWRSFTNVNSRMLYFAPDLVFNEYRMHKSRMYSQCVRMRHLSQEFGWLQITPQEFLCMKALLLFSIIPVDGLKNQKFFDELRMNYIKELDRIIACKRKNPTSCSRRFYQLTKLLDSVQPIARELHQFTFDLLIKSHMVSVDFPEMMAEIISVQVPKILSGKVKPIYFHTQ

Row | Structure (SMILES) | outcome
1 | CCCCCCOc1ccc(O)cc1 | inactive
2 | FC(F)(F)C1(F)C(F)(F)C(F)(F)C(F)(F)C(F)(C(F)(F)F)C1(F)F (stereo not given) | inactive
3 | OCC(F)(F)C(F)(F)C(F)(F)C(F)(F)C(F)(F)C(F)(F)F | inactive
4 | CCN(Cc1cccnc1)C(=O)c1cccc(Cl)c1[C@]1(C)C(=O)N(Cc2ccc(OC)cc2OC)c2ccc(Cl)cc21 | inactive
5 | O=C[C@H](O)[C@H](O)[C@H](O)CO | inactive
6 | O=P(O)(O)CCC(F)(F)C(F)(F)C(F)(F)C(F)(F)C(F)(F)C(F)(F)C(F)(F)C(F)(F)F | inactive
7 | CC1CCC(C(=O)O)CC1 (stereo not given) | inactive
8 | CCc1cccc(CC)c1NC(=O)C(=O)O | inactive
9 | CC(C)(c1ccc(O)cc1)c1ccc(O)cc1 | inactive
10 | N#Cc1ccc(C(c2ccc(C#N)cc2)n2cncn2)cc1 | inactive
11 | COc1ccc(C(=O)/C(Br)=C\C(=O)O)cc1 | inactive
12 | CC(C)c1ccc2c(c1)CC[C@H]1[C@](C)(CN)CCC[C@]21C | inactive
13 | C=C(C)C(=O)OCCC(F)(F)C(F)(F)C(F)(F)C(F)(F)C(F)(C(F)(F)F)C(F)(F)F | inactive
14 | O=c1cc(-c2ccccc2)oc2ccccc12 | inactive
15 | O=C(Cl)c1ccc(Cl)cc1Cl | inactive
16 | Cc1nn(C)c(Oc2ccccc2)c1C=NOCc1ccc(C(=O)OC(C)(C)C)cc1 | inactive
17 | CCOC(=O)[C@@H](C)Oc1ccc(Oc2nc3ccc(Cl)cc3o2)cc1 | inactive
18 | FC(F)(F)C(F)(F)CNCC(F)(F)C(F)(F)F | inactive
19 | CCN(CC)c1ccc(C=O)cc1 | inactive
20 | CN[C@H]1CC[C@@H](c2ccc(Cl)c(Cl)c2)c2ccc(S(N)(=O)=O)cc21 | inactive

Row | Structure (SMILES) | outcome
21 | CCOC(OCC)C(=O)c1ccccc1 | inactive
22 | NS(=O)(=O)C(F)(F)C(F)(F)C(F)(F)C(F)(F)C(F)(F)C(F)(F)F | inactive
23 | COC(F)(C(F)F)C(F)(F)F (stereo not given) | inactive
24 | O=CC(F)(F)C(F)(F)C(F)(F)C(F)F | inactive
25 | O=C(NS(=O)(=O)/C=C/c1cccs1)c1ccc(F)cc1Br | inactive
26 | CCc1cccc(C)c1N(C(=O)C(=O)O)C(C)COC (stereo not given) | inactive
27 | N#C[C@@H]1CC(F)(F)CN1C(=O)CNC1CC2CCC(C1)N2c1ncccn1 (stereo not given in full) | inactive
28 | [Cl][Bi]([Cl])([c]1ccccc1)([c]1ccccc1)[c]1ccccc1 | inactive
29 | Cc1cc(C(=C2C=CC(=Nc3ccc(S(=O)(=O)O)cc3)C=C2)c2ccc(Nc3ccc(S(=O)(=O)O)cc3)cc2)cc(S(=O)(=O)O)c1N | inactive
30 | O=c1cccc[nH]1 | inactive
31 | Cc1ccc(N(C)C)cc1 | inactive
32 | NCCCN1CCN(CCCN)CC1 | inactive
33 | O=C(F)C(F)(F)C(F)(F)C(F)(F)C(F)F | inactive
34 | COc1cc(-c2nc(NC(=O)c3cc4cc(C)cc(C)c4n3CC(=O)O)sc2CCC2CCCCC2)c(OC)cc1Cl | inactive
35 | CC1CCC(CO)CC1 (stereo not given) | inactive
36 | O=c1c(-c2ccc(O)cc2)coc2cc(O)cc(O)c12 | inactive
37 | c1cc(OCC2CO2)ccc1Cc1ccc(OCC2CO2)cc1 (stereo not given) | inactive
38 | COCC(C)OCC(C)O (stereo not given) | inactive
39 | O=C(Nc1ccc(Cl)cc1)Nc1ccc(Cl)c(Cl)c1 | inactive
40 | CCN(CC)CCOc1ccc(C(=C(Cl)c2ccccc2)c2ccccc2)cc1 | inactive
